In PubChem BioAssay (Tox21):
Records with an inconclusive call do not appear. Values without a mark were called inactive. The source made the active and inactive calls. Calls come from the whole dose curve; as a rule, active = well fitted cell-killing curve with a large enough effect in the repeat runs; inconclusive = weak or mixed curves, or effect the other way; inactive = flat fitted curve, though single readings scatter.

test: qHTS RealTime-Glo MT Cell Viability Assay in HepG2 cells - 0 hour (AID 1224889); conditions: RealTime-Glo luminescence; series mostly up to 76.8 µM; activity change, negative = cytotoxicity: at the top concentration; note: nearly all actives have a fitted effect of over 50% in size
From the text: U.S. Tox21 Program National Center for Advancing Translational Sciences [NCATS] NIH Chemical Genomics Center [NCGC] U.S. Environmental Protection Agency [EPA] National Institutes of Environmental Health Sciences [NIEHS] National Toxicology Program [NTP] U.S. Food and Drug Administration [FDA] Tox21 Assay Overview: Measure of cell viability is critical in the cell-base assay. Analysis of cell viability is necessary for the characterization of cell responses to cytotoxic drugs and environmental stress. A RealTime-Glo MT Cell Viability Assay to monitor cell viability in real time of continues cell culture during 40 hours of compound treatment was used to screen Tox21 10K library compounds in HepG2 cells. The RealTime-Glo MT Cell Viability Assay is a nonlytic, homogeneous, bioluminescent method to measure cell viability in real time using a simple, plate-based method. The assay involves adding NanoLuc luciferase and a cell-permeant prosubstrate to cells in culture. Viable cells reduce the proprietary prosubstrate to generate a substrate for NanoLuc luciferase. This substrate diffuses from cells into the surrounding culture medium, where it is rapidly used by the NanoLuc Enzyme to produce a luminescent signal. The signal correlates with the number of viable cells, making the assay well suited for cytotoxicity studies.
Tox21 Assay Protocol Summary: The mixture of HepG2 cell suspension and reagents were dispensed at 600cells/6 ul/well in 1536-well tissue culture treated black solid bottom plates using a Multidrop dispenser. After the assay plates were incubated at a 37 C/5% CO2 incubator for 5 hours, 23 nL of compounds dissolved in DMSO, positive and negative controls was transferred to the assay plate by a pintool work station. The plates were incubated at 37 C for 40 hours. The luminescence intensity were measured at 0h, 8h, 16h, 24h, 32h and 40h time points using ViewLux plate reader during compound treatment.
% is set by controls: 0 for no effect and ±100 for the full control effect.

Compound	activity change, negative = cytotoxicity	Potency
COc1cc2nc(N3CCN(C(=O)c4ccco4)CC3)nc(N)c2cc1OC	8.34% [at 15.8 µM]	
CN(C)C(=O)COC(=O)Cc1ccc(OC(=O)c2ccc(N=C(N)N)cc2)cc1	2.01% [at 35.3 µM]	
CC(C)(C)C1CCC(=O)CC1	-0.0838%	
CCCNCCC	1.96%	
C=C(C)c1cccc(C(=C)C)c1	4.13%	
O=C1c2ccccc2C(=O)N1SC1CCCCC1		inactive
Nc1ccc(NCCO)c([N+](=O)[O-])c1	-11.8%	
CCCCN(CCCC)CC(O)c1cc(Cl)cc2c1-c1ccc(Cl)cc1/C2=C/c1ccc(Cl)cc1 (stereo not given)	4.99% [at 35.3 µM]	
O=c1[nH]c(=O)n([C@H]2C[C@H](O)[C@@H](CO)O2)cc1F	-0.214% [at 35.3 µM]	
CCCCCCC1CCCC(=O)O1 (stereo not given)	12.5%	
COc1cc(C)ccc1O	5.02%	
COC(=O)C1=C(C)NC(C)=C(C(=O)OCCN2CCN(C(c3ccccc3)c3ccccc3)CC2)C1c1cccc([N+](=O)[O-])c1 (stereo not given)	-10.3% [at 35.3 µM]	
CN(C)Cc1ccccc1O	-10.7%	
c1cnccn1	0.402%	
Oc1cc(Cl)cc(Cl)c1Cl	-2.83%	
COCCOc1cc2cc(C(=O)NC3CCN(C(C)C)CC3)n(CC(=O)Nc3ccc(Cl)cn3)c2cn1	-0.926%	
CC1(C)CCC[C@]2(C)[C@H]3CCO[C@]3(C)CC[C@@H]12	4.97%	
CC(C)CCCCCOC(=O)CCS	-8.57%	
CCCCCCCC	0.879%	
CCC(COC(=O)CCS)(COC(=O)CCS)COC(=O)CCS	-29.4%	

Compound	activity change, negative = cytotoxicity	Potency
CC(CCc1ccccc1)NCC(O)c1ccc(O)c(C(N)=O)c1 (stereo not given)	0.296%	
O=C1CCc2ccc(OCCCCN3CCN(c4cccc(Cl)c4Cl)CC3)cc2N1	-7.52% [at 35.3 µM]	
C/C=C/C=C/COC(=O)C(C)C	3.96%	
CCn1c2ccccc2c2cc([N+](=O)[O-])ccc21	-5.06%	
CCCCCCCCCCCCCC[N+](C)(C)Cc1ccccc1		inactive
CCC(CC)(CC(=O)Nc1cccc(/C=C/c2nc(C3CCC3)cs2)c1)C(=O)O	-23.7% [at 35.3 µM]	
C1CCC(SSC2CCCCC2)CC1	3.25%	
CC1(C)CC(O)CC(C)(C)N1	6.6%	
C=Cc1cccc(C)c1		inactive
c1ccsc1	3.06%	
CCCCCCOC(=O)C(C)CC (stereo not given)	3.28%	
CN1CCN2c3ccccc3Cc3ccccc3C2C1 (stereo not given)	18.3% [at 35.3 µM]	
CC(C)(C)c1ccc(C(O)CCCN2CCC(C(O)(c3ccccc3)c3ccccc3)CC2)cc1 (stereo not given)	18.1% [at 35.3 µM]	
O=c1[nH]c2ccccc2n1CCCN1CCN(C(c2ccccc2)c2ccccc2)CC1	-4.74% [at 35.3 µM]	
Cc1c2ccccc2c(C)c2c1ccc1ccccc12		inactive
CN1CCCCC1CCN1c2ccccc2Sc2ccc(S(C)=O)cc21 (stereo not given)	18.5% [at 35.3 µM]	
O=C(O)CCN(C1(C(=O)NO)CCCC1)S(=O)(=O)c1ccc(Oc2ccc(F)cc2)cc1	2.43%	
Fc1ccc(C(c2ccc(F)cc2)N2CCNCC2)cc1	15.8% [at 35.3 µM]	
Sc1nc2ccccc2s1	0.0516%	
O=C(O)O	-3.52% [at 6.97 µM]	
